PubChem BioAssay (EPA / NIEHS)
Active and inactive are the calls of the source. The calls were made as follows: active = hit-call score of the fitted dose curve at least 0.9, where 1 is the maximum; inactive = score below 0.9.

read-out: Hypoxia-inducible factor 1-alpha (Homo sapiens) (UniProt Q16665); assay: LTEA_HepaRG_HIF1A: Life Technologies and Expression Analysis (LTEA) Assay for Hypoxia-inducible factor 1 (HIF1A) Trancription factor using HepaRG (AID 2283503); details: mRNA level, 48 h; actives raise or lower the signal;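 also: HIF1A transcript by TaqMan qRT-PCR normalized to ACTB GAPDH and POLR2A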
Procedure: LTEA_HepaRG is a cell based, multiplexed-readout assay that uses HepaRG, a human liver cell line, with measurements taken at 48 hours after chemical dosing on a 96-well plate.LTEA_HepaRG_HIF1A is one of 102 assay component(s) measured in the LTEA HepaRG cell culture assay. It is a marker of Cell proliferation, survival, death.Data from the assay component LTEA_HepaRG_HIF1A was analyzed into 1 endpoint. This assay endpoint, LTEA_HepaRG_HIF1A, was analyzed with bidirectional fitting relative to DMSO as the negative control and baseline of activity. Using a type of inducible reporter, measures of mRNA induction for gain or loss-of-signal activity can be used to understand regulation of transcription factor activity. To generalize the intended target to other relatable targets, this assay endpoint is annotated to the dna binding intended target family, where the subfamily is basic helix-loop-helix protein.
A total of 1060 chemcials from the ToxCast library were tested in eight-point concentration-response experiments. Cell culture and cytotoxicity assays were conducted at Thermo Fisher Scientific's Custom Services facility (Madison, WI). A single lot of human HepaRG cells (Thermo Fisher Scientific, Frederick, MD) was used for the cell culture experiments. 96-well format collagen type I coated plates of human HepaRG cells were prepared using established methods. Briefly, cryopreserved HepaRG cells were thawed, plated at a density of approximately 100,000 cells/well in HepaRG Thaw, Plate, and General Purpose media (HPRG770, Thermo Fisher Scientific), and incubated for 48 hours. 0.5% DMSO was selected as vehicle control to balance the requisite need of DMSO in HepaRG cultures to maintain differentiation (for example, baseline metabolism, proportions of hepatocytes vs. cholangiocytes), while enabling further hepatic receptor pathway activation (for example, PXR and CAR) in response to chemical exposure. 48 hours after plating, the culture medium was replaced with HepaRG Serum-Free Incudtion Media. Cells were exposed to each test chemical in duplicate and maintained in CO2 incubators for another 48 hours. Chemical plates were thawed to room temperature and 200x concentrations of treatment groups were prepared. 8-point conentration-reponse curves were made with the highest exposure at 100 uM, followed by half-log dilutions, all in 0.5% DMSO. Each test plate contained variouse controls, induction positive controls (1mM phenobarbital), cytotoxicity positive controls ([…] aflatoxin B1), vehicle controls (0.5% DMSO), and total lysis controls (0.5% DMSO). Cell morphology images were taken using an Essen IncuCyte FLR automated microscope, with six 96-well plates imaged in about 24 minutes. Images were captured and exported and JPEG files. Spent culture media was transfered to black-well plates for the LDH assay, and remaining media was sorted at -80 C for later use. Cells were treated with RLT buffer and frozen until shipped for gene expression analysis. Total RNA was isolated from the cell suspension in 75 uL of Buffer RLT (Qiagen, Germantown, MD 20874) by Quintiles/Expression Analysis (Durham, NC) using a custom isolation procedure. Total RNA from each plate well was transferred to a preamplification plate. Fluidigm's 96.96 Dynamic ArrayTM (Fluidigm, Amsterdam, the Netherlands) technology was used for gene expression analyses by quantitative reverse transcription polymerase chain reaction (qRT-PCR, performed by Quintiles/Expression Analysis, Durham, NC)89. Standard TaqManTM Assays (Applied Biosystems/ThermoFisher Scientific, Foster City, CA) were used to assess the expression of 93 genes selected based on their selectivity and sensitivity to important hepatic receptors known to be modulated by environmental chemicals; importance in human hepatocyte functionality; and hepatotoxicity. […]

Sequence of Hypoxia-inducible factor 1-alpha (Homo sapiens) (Q16665 whole entry, looked up): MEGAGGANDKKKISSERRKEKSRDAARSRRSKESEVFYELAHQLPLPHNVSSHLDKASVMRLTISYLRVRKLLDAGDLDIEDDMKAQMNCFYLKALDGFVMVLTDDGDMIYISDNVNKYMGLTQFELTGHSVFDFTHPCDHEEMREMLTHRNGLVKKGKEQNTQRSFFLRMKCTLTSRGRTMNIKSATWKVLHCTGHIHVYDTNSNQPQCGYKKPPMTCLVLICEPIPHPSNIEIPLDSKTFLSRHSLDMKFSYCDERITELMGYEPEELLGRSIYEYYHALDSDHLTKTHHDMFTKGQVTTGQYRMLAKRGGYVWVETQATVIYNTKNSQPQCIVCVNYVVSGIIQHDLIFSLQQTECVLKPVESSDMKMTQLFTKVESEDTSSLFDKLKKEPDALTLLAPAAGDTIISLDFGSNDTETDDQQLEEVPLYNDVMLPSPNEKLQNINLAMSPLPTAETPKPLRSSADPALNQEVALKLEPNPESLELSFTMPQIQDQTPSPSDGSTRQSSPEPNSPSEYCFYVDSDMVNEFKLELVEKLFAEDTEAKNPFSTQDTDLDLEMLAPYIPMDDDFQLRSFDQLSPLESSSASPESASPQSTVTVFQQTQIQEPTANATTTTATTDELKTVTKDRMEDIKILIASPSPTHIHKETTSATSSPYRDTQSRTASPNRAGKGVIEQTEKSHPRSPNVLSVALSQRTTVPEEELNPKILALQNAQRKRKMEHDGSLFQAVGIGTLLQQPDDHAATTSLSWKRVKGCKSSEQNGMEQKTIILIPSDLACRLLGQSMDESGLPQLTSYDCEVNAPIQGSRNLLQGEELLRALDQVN

Structure (SMILES)	outcome	AC50
OC(CCl)CCl	inactive	
CCCc1ccccc1	inactive	
CCCCCCCCN(C)C	inactive	
CCCCOC(=O)c1ccccc1	inactive	
Cc1nc(-c2ccccn2)ncc1C(=O)Nn1cc(C)c2cc(F)ccc21		81 µM (active)
CCCCCOC(C)=O	inactive	
CC(C)CC(C)O (stereo not given)	inactive	
Cc1ncc([C@@H](CCCCCCc2ccc3c(n2)NCCC3)CC(=O)O)cn1	inactive	
OC[C@H]1O[C@@H]2O[C@H]3[C@H](O)[C@@H](O)[C@@H](O[C@H]4[C@H](O)[C@@H](O)[C@@H](O[C@H]5[C@H](O)[C@@H](O)[C@@H](O[C@H]6[C@H](O)[C@@H](O)[C@@H](O[C@H]7[C@H](O)[C@@H](O)[C@@H](O[C@H]1[C@H](O)[C@H]2O)O[C@@H]7CO)O[C@@H]6CO)O[C@@H]5CO)O[C@@H]4CO)O[C@@H]3CO	inactive	
CCc1cccc(CC)c1N	inactive	
c1ccc2ncccc2c1		50 µM (active)
OCCNCCO		50 µM (active)
CCCCC(CC)C(=O)OCCOCCOCCOC(=O)C(CC)CCCC (stereo not given)	inactive	
CCCCCCCCCC	inactive	
CCCCCCOC(=O)CC(CC(=O)OCCCCCC)(OC(=O)CCC)C(=O)OCCCCCC	inactive	
O=C(O)c1ccc2c(c1)nc(C(=O)NC1CCN(C3CC3)CC1)n2Cc1cc(-c2ccc(Cl)s2)on1	inactive	
c1ccc(C(O[C@@H]2CCCN(CCc3ccc4c(c3)OCO4)C2)c2ccccc2)cc1		78.3 µM (active)
CNC(C)=O	inactive	
OCCOCCOCCO	inactive	
OC(Cn1cncn1)(Cn1cncn1)c1ccc(F)cc1F	inactive	

Structure (SMILES)	outcome	AC50
CCCCN1C(=O)[C@@H]([C@H](O)C2CCCCC2)NC(=O)C12CCN(Cc1ccc(Oc3ccc(C(=O)O)cc3)cc1)CC2	inactive	
O=S1(=O)CCCO1	inactive	
O=C(NO)C1(NS(=O)(=O)c2ccc(Oc3ccc(F)cc3)cc2)CCOCC1	inactive	
C=CCc1cc(S(=O)(=O)c2ccc(O)c(CC=C)c2)ccc1O		91.4 µM (active)
CC[C@H](C)C(=O)O[C@H]1C[C@H](O)C=C2C=C[C@H](C)[C@H](CC[C@@H](O)C[C@@H](O)CC(=O)O)[C@H]21	inactive	
NC(=O)N(O)[C@@H]1COc2cc(OCc3ccccc3)ccc21	inactive	
Nc1ccn([C@@H]2O[C@H](CO)[C@@H](O)[C@@H]2O)c(=O)n1	inactive	
CC(C)CCCCCCOC(=O)C1CCCCC1C(=O)OCCCCCCC(C)C (stereo not given)	inactive	
CC(=O)c1ccccc1	inactive	
COCc1nnc(-c2ccc[n+]([O-])c2)n1-c1c(Cl)c(Cl)cc2[nH]c(=O)c(=O)[nH]c12	inactive	
CCOc1ccc2[nH]cc(C(=O)NCc3ccccc3)c(=O)c2n1	inactive	
NC(=O)N1c2ccccc2C=Cc2ccccc21	inactive	
OCC(CO)(CO)CO	inactive	
COc1cc2c(c(OC)c1OC)-c1ccc(OC)c(=O)cc1[C@@H](NC(C)=O)CC2		0.113 µM (active)
CCOC(N)=O	inactive	
NC(N)=O	inactive	
O=C(O)c1cccc(C[C@@H]2COc3ccc(OCc4nc5cc(F)ccc5s4)cc3[C@@H]2O)c1		81.3 µM (active)
CCCCCCCC/C=C\CCCCCCCC(=O)OC[C@@H](O)[C@H]1OC[C@H](O)[C@H]1O	inactive	
CCCCCCCCCCCCCCO	inactive	
c1ccc2cc3ccccc3cc2c1	inactive	
